# Active and inactive are the calls of the source.
# How the values were obtained:
# [1] = small molecules captured by biotinylated probe aFSTL3 – biochemical, small-molecule microarray, fluorescence 635/667, stem cell growth factor project, primary screen (AID 1064); details: higher = more signal;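 note: measures binding of the biotinylated anti-FSTL3 antibody to printed compounds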
# [2] = binders from COS7 lysate, DM2A8 probe, primary screen, torsin A project, cell lysate, small-molecule microarray, fluorescence 635/667 (AID 1065); details: higher = more signal, COS7 lysate expressing mutant human TOR1A
# [3] = small molecules captured by biotinylated probe aFGF2 – biochemical, small-molecule microarray, fluorescence 635/667, stem cell growth factor project, primary screen (AID 1067); details: higher = more signal;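 note: measures binding of biotinylated aFGF2 protein to printed compounds on slides; z-score merges feature fluorescence and signal-to-noise across triplicate slides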
# [4] = small molecules captured by biotinylated probe aFGF10 – biochemical, small-molecule microarray, fluorescence 635/667, stem cell growth factor project, primary screen (AID 1071); details: higher = more signal;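 note: score merges 667 nm spot intensity and signal to noise from triplicate slides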
# [5] = biological target: Neurogenic locus notch homolog protein 2 (Homo sapiens) (UniProt Q04721); assay: small molecules binding Notch2 protein – biochemical, small-molecule microarray, 635 nm fluorescence, stem cell growth factors, primary screen (AID 1073); details: higher = more signal
# [6] = biological target: Pro-neuregulin-1, membrane-bound isoform (Homo sapiens) (UniProt Q02297); assay: small molecules binding neuregulin-1 protein – biochemical, small-molecule microarray, fluorescence 635/667, psychiatric disease protein project, primary screen (AID 1075); details: NRG1 binding, 635 nm fluorescence, higher = more signal;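 note: score combines 667 nm spot fluorescence with signal to noise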
# [7] = test system: Neuregulin-1 EGF-like domain; assay: small molecules binding NRG1 EGF domain – biochemical, small-molecule microarray, 635 nm fluorescence, primary screen (AID 1081); details: higher = more signal;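 note: binding of the protein to compounds printed on small-molecule microarray slides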
# [8] = FRG1 expression reporter modulators in myotubes – cell-based, C2C12 myotubes, firefly/Renilla luciferase, luminescence, FRG1 inhibition for FSHD, primary screen (AID 1084); details: FRG1 promoter luciferase, higher = more signal, called active from +8 up or from −8 down
# [9] = small molecules captured by biotinylated probe aFST – biochemical, small-molecule microarray, fluorescence 635/667, stem cell growth factor project, primary screen (AID 1086); details: higher = more signal;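 note: score merges 667 nm fluorescence with signal-to-noise of each printed compound spot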
# [10] = binders of probe aHhip on microarray, primary screen, stem cell growth factor project, biochemical, small-molecule microarray, fluorescence 635/667 (AID 1087); details: higher = more signal;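 note: score merges spot fluorescence at 667nm with spot signal to noise ratio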
# Sequence of Neurogenic locus notch homolog protein 2 (Homo sapiens) (Q04721 whole entry, looked up, canonical isoform): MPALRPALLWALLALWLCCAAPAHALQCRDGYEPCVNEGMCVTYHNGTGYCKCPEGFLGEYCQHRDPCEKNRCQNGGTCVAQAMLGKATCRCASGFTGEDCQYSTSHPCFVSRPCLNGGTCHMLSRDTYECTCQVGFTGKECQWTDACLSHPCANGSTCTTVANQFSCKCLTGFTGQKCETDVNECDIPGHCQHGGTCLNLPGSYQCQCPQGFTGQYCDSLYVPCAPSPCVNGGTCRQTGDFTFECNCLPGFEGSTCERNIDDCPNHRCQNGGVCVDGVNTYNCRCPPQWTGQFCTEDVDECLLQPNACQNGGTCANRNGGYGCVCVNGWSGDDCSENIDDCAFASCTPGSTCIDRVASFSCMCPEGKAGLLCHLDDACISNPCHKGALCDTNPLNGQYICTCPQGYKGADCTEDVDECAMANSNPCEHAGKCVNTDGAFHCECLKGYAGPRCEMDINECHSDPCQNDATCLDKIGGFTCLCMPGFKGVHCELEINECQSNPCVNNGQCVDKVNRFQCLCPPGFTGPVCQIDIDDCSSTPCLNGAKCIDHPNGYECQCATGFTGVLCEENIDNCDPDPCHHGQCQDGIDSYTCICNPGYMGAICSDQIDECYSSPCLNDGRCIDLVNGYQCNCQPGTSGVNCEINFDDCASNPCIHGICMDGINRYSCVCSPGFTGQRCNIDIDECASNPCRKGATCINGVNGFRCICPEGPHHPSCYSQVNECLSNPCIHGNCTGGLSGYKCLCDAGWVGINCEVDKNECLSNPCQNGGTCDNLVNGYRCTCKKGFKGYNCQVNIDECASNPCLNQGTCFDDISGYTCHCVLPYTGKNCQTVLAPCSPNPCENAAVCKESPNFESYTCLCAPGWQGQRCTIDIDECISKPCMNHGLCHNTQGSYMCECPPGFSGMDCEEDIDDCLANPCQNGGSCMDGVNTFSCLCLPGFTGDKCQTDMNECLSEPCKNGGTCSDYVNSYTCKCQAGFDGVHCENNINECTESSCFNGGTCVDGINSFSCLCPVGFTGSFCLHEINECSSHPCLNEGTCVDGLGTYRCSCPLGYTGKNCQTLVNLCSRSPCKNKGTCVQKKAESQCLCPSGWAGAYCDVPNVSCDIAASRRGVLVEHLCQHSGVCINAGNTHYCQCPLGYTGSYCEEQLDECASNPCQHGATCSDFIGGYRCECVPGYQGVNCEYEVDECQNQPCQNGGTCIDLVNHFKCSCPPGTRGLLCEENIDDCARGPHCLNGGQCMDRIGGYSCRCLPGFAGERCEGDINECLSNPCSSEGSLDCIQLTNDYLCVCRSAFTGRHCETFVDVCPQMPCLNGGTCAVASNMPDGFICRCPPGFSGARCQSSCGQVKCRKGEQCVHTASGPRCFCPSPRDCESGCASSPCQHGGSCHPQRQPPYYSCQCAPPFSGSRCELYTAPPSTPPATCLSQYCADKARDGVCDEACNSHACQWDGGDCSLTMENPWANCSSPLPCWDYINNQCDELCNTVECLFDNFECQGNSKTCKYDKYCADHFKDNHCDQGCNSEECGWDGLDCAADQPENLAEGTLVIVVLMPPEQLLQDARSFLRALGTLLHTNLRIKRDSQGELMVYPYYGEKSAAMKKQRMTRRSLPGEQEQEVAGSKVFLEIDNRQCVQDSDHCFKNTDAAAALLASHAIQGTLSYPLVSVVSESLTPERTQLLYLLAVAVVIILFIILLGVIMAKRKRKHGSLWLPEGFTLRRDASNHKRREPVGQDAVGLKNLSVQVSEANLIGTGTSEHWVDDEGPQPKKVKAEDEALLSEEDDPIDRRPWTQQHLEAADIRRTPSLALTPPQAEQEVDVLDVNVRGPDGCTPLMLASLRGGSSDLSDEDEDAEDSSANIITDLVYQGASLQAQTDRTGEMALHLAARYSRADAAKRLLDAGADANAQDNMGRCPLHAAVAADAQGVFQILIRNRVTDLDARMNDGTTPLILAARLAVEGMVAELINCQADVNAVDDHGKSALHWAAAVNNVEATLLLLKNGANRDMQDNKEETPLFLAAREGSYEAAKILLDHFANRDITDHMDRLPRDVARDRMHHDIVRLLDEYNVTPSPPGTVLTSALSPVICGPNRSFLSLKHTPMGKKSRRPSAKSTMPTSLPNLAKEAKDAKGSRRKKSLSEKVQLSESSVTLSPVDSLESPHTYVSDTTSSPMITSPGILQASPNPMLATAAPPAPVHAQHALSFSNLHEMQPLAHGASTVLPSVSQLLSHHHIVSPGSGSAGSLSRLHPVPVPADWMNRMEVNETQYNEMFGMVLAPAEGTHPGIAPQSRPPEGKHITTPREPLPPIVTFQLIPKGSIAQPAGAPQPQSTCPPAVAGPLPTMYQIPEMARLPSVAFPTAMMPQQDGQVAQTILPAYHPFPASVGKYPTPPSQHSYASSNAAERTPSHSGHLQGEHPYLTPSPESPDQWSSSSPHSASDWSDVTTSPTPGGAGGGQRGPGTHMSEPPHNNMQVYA
# Sequence of Pro-neuregulin-1, membrane-bound isoform (Homo sapiens) (Q02297 whole entry, looked up, the tested form may be a part, canonical isoform): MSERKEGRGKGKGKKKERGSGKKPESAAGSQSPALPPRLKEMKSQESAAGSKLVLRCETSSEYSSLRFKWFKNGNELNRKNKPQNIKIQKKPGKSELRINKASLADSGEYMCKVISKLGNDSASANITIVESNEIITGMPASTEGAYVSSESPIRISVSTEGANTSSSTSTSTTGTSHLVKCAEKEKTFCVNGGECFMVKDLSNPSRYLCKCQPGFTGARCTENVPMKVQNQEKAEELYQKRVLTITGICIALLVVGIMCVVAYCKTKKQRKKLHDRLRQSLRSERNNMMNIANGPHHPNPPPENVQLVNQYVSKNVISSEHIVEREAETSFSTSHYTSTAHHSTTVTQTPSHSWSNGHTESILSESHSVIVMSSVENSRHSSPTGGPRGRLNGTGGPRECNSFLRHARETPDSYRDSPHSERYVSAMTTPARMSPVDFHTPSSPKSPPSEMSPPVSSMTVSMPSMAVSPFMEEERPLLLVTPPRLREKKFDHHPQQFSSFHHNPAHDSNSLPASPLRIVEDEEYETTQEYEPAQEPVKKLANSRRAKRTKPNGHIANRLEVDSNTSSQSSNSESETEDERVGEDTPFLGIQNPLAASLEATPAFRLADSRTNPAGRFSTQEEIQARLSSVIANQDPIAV
SMILES,composite z-score [1],composite z-score [2],composite z-score [3],composite z-score [4],composite z-score [5],composite z-score [6],composite z-score [7],z-score [8],composite z-score [9],composite z-score [10]
CCCC=C(CCC)[C@@H](NS(=O)(=O)c1ccc(Cl)cc1)c1ccccc1,0.329,-0.558,0.106,-0.243,0.191,-0.223,-0.358,0.909 (inactive),-0.0037,0.0251
COC(=O)[C@@]1(Cc2ccccc2)[C@H]2c3cc(C(=O)N4CCCC4)n(Cc4ccc(C(F)(F)F)nc4)c3C[C@H]2CN1C(=O)c1ccccc1,0.356,1.74,0.237,0.747,1.54,1.98,1.37,0.419 (inactive),2.11,0.0858
CC1CC/C=C\[C@H]2OC34C=CCN(c5ccc(Cl)cc5)C(=O)[C@H]3N(CCCO)C(=O)[C@]4(C)C2C(=O)O1 (stereo not given in full),0.316,-1.4,-0.162,-1.11,-0.932,1.38,1.64,-0.0856 (inactive),-0.558,-0.296
COc1ccc(NN2C(C(O)c3ccc(OC)cc3)C=CC3C(=O)N(C4CCCCC4)C(=O)C32)cc1 (stereo not given),-0.147,0.191,-0.0131,0.467,1.18,1.29,0.978,1.55 (inactive),0.775,-0.16
CC(C)C[C@H]1NC(=O)[C@@H](C)NC(=O)[C@@]23C(=O)N[C@@H](Cc4ccccc4)C2[C@H](C)[C@@]2(C)O[C@H]2C3/C=C/C/C=C\CNC1=O (stereo not given in full),-0.112,-0.0039,-0.185,0.346,0.125,0.483,0.798,1.85 (inactive),-0.141,-0.121
C[C@H]1NC(=O)C([C@@H](C)OCc2ccccc2)NC(=O)[C@@]23C(=O)N[C@@H](Cc4ccccc4)C2[C@H](C)[C@@]2(C)O[C@H]2C3/C=C/C/C=C\CNC1=O (stereo not given in full),-0.265,0.0677,-0.183,0.817,-0.363,-0.341,0.989,0.493 (inactive),-0.407,-0.0324
CC#CCO[Si](C#CCCCCCC)(C(C)C)C(C)C,1.3,-0.134,-0.24,-1.16,-1.9,-0.353,0.439,-0.524 (inactive),-1.3,-0.341
CCCCC(O)C1C=CC2C(=O)NC(=O)C2N1Nc1ccc(Cl)cc1Cl (stereo not given),0.439,-0.384,0.0127,0.612,0.866,1.3,1.09,0.0812 (inactive),0.691,-0.27
CC(C)C(=C=CC[C@@H](O)c1ccccc1OCCO)C[C@@H](O)c1cc(Cl)cc(Cl)c1O,-0.667,1.84,-0.076,0.961,1.16,1.48,1.19,-1.95 (inactive),0.704,-0.0296
C=CCC(OC(C)=O)[C@@H]1[C@@H](N(Cc2cc3ccccc3o2)C(=O)c2cccc3ccccc23)c2cc(OCCCO)ccc2N1C(=O)c1ccc2ccccc2c1 (stereo not given in full),-0.16,-0.267,-0.0993,0.277,-0.0361,-0.223,0.272,-4.21 (inactive),0.296,-0.128
COCCOC(=O)N1C(=O)[C@@]2(c3cc(C#CC4=CCCCC4)ccc31)[C@H](C(=O)N1CCN(c3ncccn3)CC1)[C@H]1C(=O)O[C@H](c3ccccc3)[C@H](c3ccccc3)N1[C@@H]2c1ccccc1OCCO,-0.285,0.943,0.0346,0.616,0.793,0.591,1.15,1.45 (inactive),0.636,-0.0237
NC(=O)N1C(=O)C2C(C1=O)C1C=C(CCCO)C2C(c2ccc(CN3CCCC3)cc2)N1Cc1cccc(OC(F)(F)F)c1 (stereo not given),-0.0367,0.145,0.028,0.173,0.185,-0.299,1.03,-0.0987 (inactive),0.0635,-0.0296
CC(C)C(=C=CC[C@@H](O)c1ccc(OCCO)cc1)CCO,-0.226,-0.0605,-0.128,0.127,-0.0765,0.346,0.402,0.0636 (inactive),-0.315,0.0505
COc1ccc(CCNC(=O)[C@@]2(Sc3ccc(C)cc3)CC(=O)N(Cc3cc(C(F)(F)F)cc(C(F)(F)F)c3)[C@@H]2c2ccc(CO)cc2)cc1,0.575,-0.748,-0.188,-0.498,-1.79,-0.854,-0.637,0.522 (inactive),-0.498,0.132
CC(=O)NCCCC[C@@H]1NC(=O)[C@H]2C[C@@H](C(=O)NCCCCCC[N+](C)(C)C)[C@@H](c3ccc(O)cc3)N2C1=O,-0.383,0.808,-0.144,-0.351,-0.181,1.35,1.41,5.36 (inactive),-0.18,-0.199
CCCC[C@@H]1C[C@H]1[C@@H](NC(=O)c1ccc(C(F)(F)F)cc1)c1ccc(C(=O)OC)cc1,1.54,2.4,0.589,0.769,0.587,0.311,0.0521,-2.69 (inactive),0.568,2.46
COCCOC(=O)N1C(=O)[C@@]2(c3cc(C#CC4(O)CCCCCC4)ccc31)[C@H](c1ccccc1OCCO)N1[C@H](c3ccccc3)[C@H](c3ccccc3)OC(=O)[C@H]1[C@@H]2C(=O)N1CCCCCCC1,2.94,1.24,0.324,0.256,0.869,1.45,1.29,-0.926 (inactive),2.73,1.83
Cc1ccc(S[C@]2(C(=O)NCCCN(C)C)CC(=O)N(Cc3ccccc3Cl)[C@@H]2c2ccc(CO)cc2I)cc1,1.23,-0.42,-0.0996,-0.855,-1.17,1.07,0.801,-1.4 (inactive),0.141,-0.0346
CCCCNC(=O)c1ccc(C#C[Si](C)(C)C)c(OC(C)=O)c1,-0.175,0.293,-0.0718,0.112,0.277,-0.166,0.103,1.87 (inactive),-0.0501,-0.0726
CCCCCCc1nc(-c2ccc(OC)nc2)cc2c1[Si](C(C)C)(C(C)C)OC2,-0.0192,0.456,-0.15,-0.0125,-0.383,-0.151,-0.769,0.366 (inactive),-0.193,0.0306
CN(C)CCCC[C@@H]1NC(=O)[C@H]2C[C@@H](C(=O)O)[C@@H](c3cccc(OCCO)c3)N2C1=O,0.794,1.13,-0.0238,0.105,0.146,0.212,1.44,6.56 (inactive),0.547,0.0374
C=C(CCCC)/C(=C/C[C@H](OC(C)=O)c1cccc(OCCO)c1)c1cc(C(=O)OC)ccc1OC,0.0336,-0.325,-0.0852,-0.0418,-0.393,-0.578,0.131,-0.502 (inactive),-0.221,-0.201
COCCOC(=O)N1C(=O)[C@@]2(c3cc(C#CC4(O)CCCCCC4)ccc31)[C@H](c1ccc(OCCO)cc1)N1[C@H](c3ccccc3)[C@H](c3ccccc3)OC(=O)[C@H]1[C@@H]2C(N)=O,-0.392,0.96,0.014,1.05,0.96,1.32,1.14,0.11 (inactive),0.48,-0.0645
CCCCC=C[C@@H](NC(=O)c1ccc(C(F)(F)F)cc1)c1ccccc1,0.385,0.0374,-0.0583,-0.0239,-0.955,0.297,-0.444,1.02 (inactive),-0.392,0.449
COC(=O)[C@@]1(CCS(=O)(=O)c2ccccc2)N=C(c2ccc(OCCCO)cc2)O[C@H]1c1ccccc1N=[N+]=[N-],-0.0367,0.35,-0.051,0.207,1.05,0.573,1.21,-2.34 (inactive),0.252,-0.0346
CN(C)CCCC[C@@H]1NC(=O)[C@@H]2C[C@H](C(=O)NCCCCCCNC(=O)CS)[C@H](c3cccc(OCCO)c3)N2C1=O,0.0594,0.353,-0.0621,0.628,-0.453,0.67,0.838,-0.786 (inactive),0.123,0.0373
COC(=O)[C@@]1(Cc2ccc(OC)cc2)[C@H]2c3cc(C(=O)N(C)C)n(Cc4ccsc4Br)c3C[C@H]2CN1C(=O)c1ccccc1,0.254,-0.162,0.336,0.752,1.64,1.89,0.856,-0.778 (inactive),0.45,0.239
C=C(COC)C(=O)CC[C@@H](OC(C)=O)c1ccc(OCCO)cc1,0.266,1.48,-0.107,0.432,0.297,-0.239,0.835,-0.556 (inactive),-0.25,0.347
